From article PMC12215968

target: Ubiquitin-ribosomal protein eS31 fusion protein (UniProt P62979); test: cross-link between two proteins; cross-linking mass spectrometry

| Substance | listed as a hit |
| --- | --- |
| Ubiquitin carboxyl-terminal hydrolase 5, P45974 | yes |
| Ubiquitin-conjugating enzyme E2 K, P61086 | yes |
| Ubiquitin-conjugating enzyme E2 N, P61088 | yes |
